Hits are enriched below; roughly 3.6% of the tested compounds scored in any of these assays.
FAS TE block = blocks the thioesterase domain of human fatty acid synthase; inhibition, % at 15 µM; hit rate 0.67% among 360,000; recombinant FAS-TE, OMFH fluorogenic substrate, fluorescence endpoint;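 active means compounds whose normalised, plate-corrected inhibition of enzyme fluorescence in the single-dose primary screen is 50% or more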
Myeloid diff 2 = compounds promoting myeloid differentiation; ER-HoxA9 myeloid progenitors, lysozyme-GFP differentiation, flow cytometry; calls only at 10 µM; hit rate 1% among 360,000; AID 624256;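 active means normalized GFP-positive differentiation at or above the plate's own cutoff, the solvent-only control mean plus 3 SD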;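 further: cells exposed to compound for four days before flow analysis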
NadD block = blocks S. aureus nicotinate mononucleotide adenylyltransferase. purified NadD enzyme, colorimetric absorbance read-out. inhibition, % at 20 µM. hit rate 0.78% among 360,000; in the data active means inhibition above about 26%
NRP1-CendR mod = NRP-1/CendR interaction modulation; O14786; hit rate 0.85% among 360,000; inhibition, % at 25 µM; FAM-RPARPAR peptide binding to NRP-1, fluorescence polarization;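 active means inhibition or corrected inhibition above about 18%, plus a signal ratio from 0.5 to 1.5, limit read from the data, passing the limit was not always enough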
CRFR2-BP antag = CRF-BP/CRF-R2 complex antagonism | HEK293 CRF-R2/CRF-BP, CRF-induced calcium fluorescence | inhibition, % at 11.8 µM | hit rate 0.59% among 350,000 | AID 588475;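 active means inhibition of the ligand-induced calcium signal above about 50% at the single tested concentration, limit read from the data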
A number is an active result; i = inactive; nt = not tested or not shown; + = active, no number; ! = repeats disagree.

SMILES	FAS TE block	Myeloid diff 2	NadD block	NRP1-CendR mod	CRFR2-BP antag
Cc1ccccc1CSc1ccc2nnc(-c3ccccn3)n2n1	i	+	i	i	i
O=C(COc1ccccc1)Nc1cc(NC(=O)COc2ccccc2)cc(C(=O)O)c1	i	nt	i	i	i
Cc1ccc(-n2cccc2/C=C2\C(=N)N3N=C(c4ccco4)SC3=NC2=O)cc1	i	i	47	i	i
COc1cc(C(O)c2nc(-c3cccc(F)c3)cs2)ccc1F (stereo not drawn)	i	i	i	i	nt
O=C(NNS(=O)(=O)c1ccccc1[N+](=O)[O-])c1cc2ccccc2cc1O	i	i	i	23	i
Fc1ccc(OCc2nc(-c3ccncc3)n[nH]2)cc1	i	i	i	i	i
CC[n+]1ccc(/C=C/c2ccc(N(C)C)cc2)c2ccccc21	i	+	i	i	i
Cc1cc(Cl)ccc1OCC(=O)NNC(=O)CCOc1ccccc1	i	i	i	i	i
CCOC(=O)[C@H]1[C@H]2COc3ccc(Br)cc3[C@H]2N2C(=O)CN(Cc3ccc(C)cc3)C(=O)[C@@]12C	i	i	i	i	i
CCC(=O)c1cn([C@@H](CCC(OC)OC)CC(=O)OC(C)(C)C)cc1CC	i	i	i	i	i
Cc1cccc(-c2noc(CNC(=O)c3ccoc3C)n2)c1	i	+	i	i	i
CC(/C=C/c1ccccc1)=N\NC(=O)Cn1nc(C)cc1C	i	i	i	i	i
CN(C)c1ccc(/C=C2\CCC/C(=C\c3ccccc3)C2=O)cc1	i	+	i	i	i
CCc1ccc(-c2cc(C)no2)cc1S(=O)(=O)N1CCN(c2ccc(F)cc2)CC1	i	+	i	i	i
O=C(N/N=C/c1cccc2ccccc12)c1n[nH]c2c1CCCC2	i	+	i	i	i
Cc1ccnc(NC(=O)Nc2ccc(Br)cc2Cl)c1	i	+	i	i	i
CSCCC(NC(=O)c1ccccc1Cl)C(=O)NCCc1ccccn1 (stereo not drawn)	i	i	i	i	i
CCN(C(=O)c1c([N+](=O)[O-])cnn1C)c1ccccc1	i	i	i	i	i
C=CCn1c(-c2ccc(Cl)cc2)cnc1SC(C)C(N)=O (stereo not drawn)	i	i	i	19	i
CCOC(=O)C1=C(C)NC(SCC(=O)OC)=C(C#N)C1c1ccc(C(=O)OC)cc1 (stereo not drawn)	i	i	i	i	55!
CCOC(=O)C1=C(c2ccccc2)N=c2s/c(=C\c3ccc(O)cc3)c(=O)n2C1c1cccs1 (stereo not drawn)	i	i	35	i	i
CCc1ccc(C(=O)NNC(=O)CCN2CCN(Cc3ccccc3)CC2)cc1	i	i	i	i	i
Cc1nnc(SCC(=O)N(C2CCCCC2)C2CCS(=O)(=O)C2)n1N (stereo not drawn)	i	i	i	i	i
Cc1ccc(C)c(S(=O)(=O)N2CCN(C(=O)C3CCN(c4ncnc5sc(C)c(C)c45)CC3)CC2)c1	i	+	i	i	i
CCN1C(=O)/C(=C2/Sc3ccccc3N2CC)SC1=S	i	i	i	48.4	i
SMILES	FAS TE block	Myeloid diff 2	NadD block	NRP1-CendR mod	CRFR2-BP antag
NCCc1cnc[nH]1	i	i	i	19!	i
Cc1cc(C)c(C#N)c(SCCS(=O)(=O)c2ccc(Cl)cc2)n1	i	i	i	i	i
O=C(Oc1ccccc1F)c1ccc2c(=O)n3c(nc2c1)CCC3	i	i	i	i	99
O=C(Cn1c(=S)[nH]c2ccccc21)c1ccccc1	i	i	i	33	i
O=C(O)c1ccc(NC(=S)NC(=O)c2ccc(-c3ccccc3)cc2)cc1	i	nt	i	i	78.2
COc1cc(NC(=S)NCc2ccco2)cc(OC)c1	i	i	i	i	95.9
COCCNC(=O)C1(C)CCCN(Cc2ccc(OC)cc2)C1 (stereo not drawn)	i	i	i	i	nt
O=C1OC(Nc2ccc3c(c2)OCO3)c2ccccc21 (stereo not drawn)	i	+	i	i	i
Cc1ccc(/C=C/C(=O)OC(C)C(=O)NC2CCCCC2C)o1 (stereo not drawn)	i	i	i	i	i
CCN(CC)CCNC(=O)c1cc2cc3ccc(OC)cc3nc2o1	i	i	i	i	i
CCN(C(=O)COC(=O)c1cnccn1)c1cccc2ccccc12	i	i	i	i	i
CCN1C(=O)C(=Cc2cccc(OC)c2Oc2ccc([N+](=O)[O-])cc2[N+](=O)[O-])SC1=S	i	nt	i	25	i
O=C1N=C(N2CCCC2)S/C1=C\c1ccccc1	i	+	i	i	i
C#CCOCCOCCOCCNc1nc(N2CCN(C(=O)CCCCCCCCCCNC(=O)Cn3cc(C[C@@H](C)O)nn3)CC2)nc(N2CCN(C(=O)CCCCCCCCCCNC(=O)[C@H](CCCN=C(N)N)n3cc(C[C@@H](C)CC)nn3)CC2)n1	i	i	38	i	i
CN(C)S(=O)(=O)c1cccc(NC(=O)c2ccc(S(=O)(=O)N3CCCCC3)cc2)c1	i	i	i	i	i
O=C/C(=C\Nc1ccccn1)c1nc2cc(Cl)ccc2o1	i	+	i	i	80
O=C(CSc1nnc(-c2ccccc2O)o1)Oc1ccc(OCc2ccccc2)cc1	i	+	i	i	i
COc1ccccc1N1CCN(C(=O)c2ccc3ncsc3c2)CC1	i	+	i	i	i
O=[N+]([O-])c1cccc(CN2[C@@H](Cc3ccccc3)COCCS2(=O)=O)c1	i	i	i	i	i
Cc1ccc(C)c(NC(=S)NCCCN2CCOCC2)c1	i	i	i	i	126
O=C(OCCOCCN=C1NS(=O)(=O)c2ccccc21)c1ccc(F)cc1	i	i	i	i	i
O=C(NCc1ccccn1)C1CCN(C(=O)c2cc3sccc3n2Cc2ccc(F)cc2)CC1	i	+	i	i	i
ON=C(c1ccccc1)c1ccc2c3c(cccc13)CC2	i	i	i	i	i
CCOc1ccc2nc(N3C(=O)C(O)=C(C(=O)c4ccco4)C3c3ccco3)sc2c1 (stereo not drawn)	i	i	i	i	i
Cc1ccc(S(=O)(=O)N2CCN(C(=O)c3n[nH]c4ccccc34)CC2)cc1	i	i	i	i	i
SMILES	FAS TE block	Myeloid diff 2	NadD block	NRP1-CendR mod	CRFR2-BP antag
Cc1ccc2c(CC(=O)NCc3ccc4c(c3)OCO4)coc2c1	i	i	i	i	i
O=S(=O)(NCc1ccccc1)c1ccccc1NCCc1ccccc1	i	i	i	i	110
Cc1cc(C)c(C#N)c(SCCS(=O)(=O)c2ccc(C(C)(C)C)cc2)n1	i	+	i	i	i
Cn1c(=NC(=O)CS(=O)(=O)c2ccccc2)sc2ccccc21	i	i	i	i	i
COCCNc1nc(-c2cc(-c3ccccc3)on2)cc(C(C)C)n1	i	i	i	26	i
CCNS(=O)(=O)c1ccc(CCC(=O)O)cc1	i	i	i	26	i
O=C(CC1C(=O)NCCN1Cc1cccc(C(F)(F)F)c1)NCCc1cnccn1 (stereo not drawn)	i	i	i	21	i

High-throughput results from PubChem BioAssay.
